This note sets out measurements from PubChem BioAssay (Tox21).

Values without a mark were called inactive. Inconclusive results are not listed. Active and inactive are the calls of the source. Unless noted, calls follow the shape of the dose curve; as a rule, active = well fitted curve in the direction sought with a large enough effect in the repeat runs; inconclusive = weak or mixed curves; inactive = no such curve, though single readings can be large; an effect the other way counts as inactive or inconclusive.

The nature of experiment [1]: qHTS assay for small molecules that induce genotoxicity in human embryonic kidney cells expressing luciferase-tagged ATAD5 (AID 651632). Also: nearly all actives have a fitted effect of over 15% in size. Also: potency is read from the fitted curve at half-maximal effect. Put shortly: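 Luminescent reporter readout, HEK293T ATAD5-luc line: 16 hr drug exposure (37C, 5% CO2) followed by Amplite, 30 min RT.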
A short description of experiment [2]: qHTS assay for small molecule agonists of the p53 signaling pathway - cell viability (AID 651633; calls by dose curve;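 also: p53RE-bla HCT reporter cells with a stable beta-lactamase p53 reporter; series mostly up to about 83 µM; nearly all actives have a fitted effect of over 30% in size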). Put shortly: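 p53RE-bla cells were treated with compound for 16 hours at 37 C. Cytotoxicity was then measured as CellTiter-Glo luminescence after 30 min at room temperature.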
The nature of experiment [3]: qHTS assay for small molecule disruptors of the mitochondrial membrane potential - cell viability (AID 720634; calls by dose curve;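 also: human HepG2 liver cancer cells; series mostly up to about 83 µM; nearly all actives have a fitted effect of over 20% in size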). Put shortly:
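HepG2, 1 hr compound, 37 C. ATP luminescence via CellTiter-Glo, 30 min RT, same well as m-MPI.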

Experiment [4] can be described thus: qHTS assay to test for compound auto fluorescence at 590 nm (red) in HepG2 cells (AID 720674). Put shortly: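 HepG2 cells, 2,000 per well in MEM with 10% FBS, attached overnight at 37 C, then got 23 nL compound or DMSO. After 1 hr at 37 C, 5% CO2, red fluorescence was read at 540/590 nm against Rose Bengal sodium as reference.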
Experiment [5] can be described thus: qHTS assay to test for compound auto fluorescence at 535 nm (green) in HepG2 cells (AID 720675).
Experiment [6] can be described thus: qHTS assay to test for compound auto fluorescence at 460 nm (blue) in HEK293 cells (AID 720678). Put shortly: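 Blue-channel (Ex/Em 405/460 nm) intensity measured in HEK293 cultures after overnight compound exposure at 37C; signal expressed relative to triamterene. Cells plated 2,000 per well in 10% dialyzed FBS medium and allowed 4-5 hr to attach.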
Experiment [7] can be described thus: qHTS assay to test for compound auto fluorescence at 590 nm (red) in HEK293 cells (AID 720679). Put shortly:
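Red-channel autofluorescence (Ex/Em 540/590 nm; Rose Bengal sodium reference) was measured after overnight 37C, 5% CO2 exposure of attached HEK293 cells, 2,000 per well in medium with 10% dialyzed FBS.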

Experiment [8] in a line: qHTS assay for small molecules that induce genotoxicity in human embryonic kidney cells expressing luciferase-tagged ATAD5 - cell viability (AID 651634; calls by dose curve; also: nearly all actives have a fitted effect of over 25% in size). Put shortly: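 Viability read: CellTiter-Fluor fluorescence, 30 min at 37C. Cells: HEK293T, luciferase-tagged ATAD5. Exposure: 15.5 hr, 37C, 5% CO2, compound or DMSO vehicle.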
Experiment [9] can be described thus: qHTS assay for small molecule disruptors of the mitochondrial membrane potential (AID 720635). Also: potency is read from the fitted curve at half-maximal effect. Put shortly:
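HepG2 cells exposed to compound 1 hr at 37C, then Mito-MPS dye 30 min. Ratio read of aggregate (540/590 nm) versus monomer (490/535 nm) fluorescence.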
% is scaled to controls: 0 for no effect and ±100 for the full control effect.

In the case of `CC(C)=CCCC(C)C=O` (stereo not drawn), the Potency entry in [1], in experiment [2], in [3] and in experiment [6] was “inactive” in each case. Moreover, the result in experiment [4], in experiment [5] and in experiment [7] was inactive.
As to `OCCc1ccncc1`, the Potency result in experiment [1], in experiment [2], in [8], in experiment [3] and in experiment [6] was “inactive” each time. Moreover, the call in experiment [4], in [5] and in experiment [7] was inactive.
Consider `O=C(O)c1cc(C(=O)O)c(C(=O)O)cc1C(=O)O`, for which the Potency result in experiment [1], in experiment [2], in experiment [8], in experiment [3] and in [6] was “inactive” throughout. The compound was called inactive in experiment [4], in experiment [5] and in experiment [7].
With `CCOC(C)OCC`, the Potency entry in [1], in experiment [2], in experiment [8], in [3] and in [6] was “inactive” each time. Besides, the result in experiment [4], in experiment [5] and in [7] was inactive.
For the compound `COc1cccc([C@H](O)C2CCN(CCc3ccc(F)cc3)CC2)c1OC`, the Potency entry in experiment [1], in experiment [2], in experiment [8], in experiment [3] and in experiment [6] was “inactive” each time. For the same compound, the result in experiment [4], in experiment [5] and in experiment [7] was inactive.
For the compound `CC(C)(Cc1c[nH]c2ccccc12)NCC(O)COc1ccccc1C#N` (stereo not drawn), the Potency result in experiment [1], in experiment [2], in experiment [8], in experiment [3] and in [6] was “inactive” in each case. Moreover, the result in experiment [4], in experiment [5] and in experiment [7] was inactive.
For `CCc1ccc2c(c1)C(=O)c1ccccc1C2=O`, the Potency in [1] was 12.2 µM (active); in experiment [9], 13.7 µM (active). Moreover, the Potency result in experiment [2], in [8] and in experiment [6] was “inactive” each time. The call in experiment [4], in experiment [5] and in experiment [7] was inactive.
Turning to `CC(=O)c1ccc(Cl)c(Cl)c1Cl`, the Potency entry in experiment [1], in [2], in experiment [8], in experiment [3] and in [6] was “inactive” throughout. The result in [4], in experiment [5] and in experiment [7] was inactive.
As to `N#C[C@@H]1CC(F)(F)CN1C(=O)CNC1CC2CCC(C1)N2c1ncccn1` (stereo partly drawn), the Potency entry in [1], in [2], in experiment [3] and in [6] was “inactive” in each case. Besides, the compound was classed as inactive in [4], in [5] and in [7].
On to `O=C1c2ccccc2C(=O)C1c1ccc2ccccc2n1`, for which the results for the Potency in experiment [1] and in experiment [9] were 0.0762 µM (active) and 0.34 µM (active), respectively. Besides, the Potency result in [2], in [8] and in [6] was “inactive” in each case. In addition, the compound was classed as inactive in experiment [4], in experiment [5] and in experiment [7].
Turning to `CC/C=C\CCO`, the Potency entry in experiment [1], in [2], in experiment [8], in [3] and in experiment [6] was “inactive” each time. Moreover, the compound was classed as inactive in experiment [4], in experiment [5] and in experiment [7].
Take `CCCCOC(=O)C(C)Oc1ccc(Oc2ccc(C(F)(F)F)cn2)cc1` (stereo not drawn): the Potency entry in experiment [1], in experiment [2], in experiment [3], in experiment [9] and in experiment [6] was “inactive” in each case. For the same compound, the call in experiment [4], in experiment [5] and in experiment [7] was inactive.
With `O=C(OCCOCCOCCOC(=O)c1ccccc1)c1ccccc1`, the Potency entry in experiment [1], in [2], in [8], in [3] and in experiment [6] was “inactive” each time. Besides, the call in [4], in [5] and in experiment [7] was inactive.
Regarding `C=C[Si]1(C)O[Si](C)(C=C)O[Si](C)(C=C)O[Si](C)(C=C)O1` (stereo not drawn), the Potency result in [1], in experiment [2], in experiment [8] and in experiment [6] was “inactive” throughout. Moreover, the compound was classed as inactive in experiment [4], in [5] and in experiment [7].
With `Oc1ccc(CCNCCCCCCNCCc2ccccc2)cc1O`, the Potency entry in [1], in experiment [2], in [3] and in [6] was “inactive” throughout. The compound was called inactive in [4], in [5] and in experiment [7].
Consider `O=C1c2ccccc2C(=O)c2c1ccc(O)c2O`, for which the Potency entry in experiment [1], in experiment [2], in [3] and in [6] was “inactive” throughout. The Potency in experiment [9] is 9.44 µM (active). The compound was called inactive in experiment [4], in experiment [5] and in experiment [7].
On to `COc1cc(CNC(=O)CCCC/C=C/C(C)C)ccc1O`, for which the Potency result in experiment [1], in experiment [2], in experiment [3] and in experiment [6] was “inactive” in each case. The compound was called inactive in [5] and in experiment [7].
With `CCOC(=O)CC(O)(CC(=O)OCC)C(=O)OCC`, the Potency result in [1], in experiment [2], in experiment [8] and in experiment [6] was “inactive” in each case. The compound was classed as inactive in experiment [4], in experiment [5] and in experiment [7].
As for `C[C@]12CCC(=O)C=C1[C@@H]1C[C@@H]1[C@H]1[C@@H]3[C@@H]4C[C@@H]4[C@@]4(CCC(=O)O4)[C@@]3(C)CC[C@@H]12`, the Potency result in experiment [8] and in experiment [6] was “inactive” each time. Also, the call in experiment [4], in experiment [5] and in experiment [7] was inactive.
In the case of `c1ccc(CN(Cc2ccccc2)Cc2ccccc2)cc1`, the Potency result in experiment [1], in [3] and in [6] was “inactive” each time. Further, the Potency in [9] was 30.6 µM (active). For the same compound, the outcome in [4], in [5] and in experiment [7] was inactive.
`Cc1c(-c2cccnc2)c2ccccc2n1CCCCC(=O)O`: the Potency entry in experiment [2], in [8], in experiment [3] and in experiment [6] was “inactive” each time. The outcome in [4], in experiment [5] and in experiment [7] was inactive.
Take `CC(C)(C(=O)O)c1ccc(C(O)CCCN2CCC(C(O)(c3ccccc3)c3ccccc3)CC2)cc1` (stereo not drawn): the Potency result in experiment [2], in [8], in experiment [3], in [9] and in experiment [6] was “inactive” each time. The compound was classed as inactive in experiment [4], in experiment [5] and in experiment [7].
Take `CC(=O)c1cccnc1`: the Potency entry in [2], in experiment [8], in [3], in experiment [9] and in experiment [6] was “inactive” throughout. In addition, the compound was classed as inactive in experiment [5] and in experiment [7].
On to `CCN(CCCCOC(=O)c1ccc(OC)c(OC)c1)C(C)Cc1ccc(OC)cc1` (stereo not drawn), for which the Potency entry in experiment [2], in experiment [8], in experiment [3] and in experiment [9] was “inactive” throughout. Also, in [4], the fluorescence, relative to Rose Bengal is 0.21% [at 18.6 µM]. For the same compound, the fluorescence, % of fluorescein control in experiment [5] is 0.0889% [at 18.6 µM]. For the same compound, the fluorescence, % of triamterene in experiment [6] is 0.0022% [at 18.6 µM]. Besides, in [7], the fluorescence, % of fluorescent control is -0.338% [at 18.6 µM].
Turning to `O=c1[nH]nc(-c2ccc([N+](=O)[O-])o2)o1`, the Potency entry in [1], in experiment [2] and in experiment [6] was “inactive” throughout. In addition, the Potency in experiment [9] is 43.3 µM (active). In addition, the outcome in [4], in [5] and in experiment [7] was inactive.
As to `C=CCCC`, the Potency entry in [2], in [8], in [3], in experiment [9] and in experiment [6] was “inactive” each time. In addition, the result in [5] and in [7] was inactive.
